Screens deposited in PubChem BioAssay by several laboratories.
Shown are actives, neighbours in structure and some others; about 3.9% of the full set was active somewhere.
Anthrax LF prot: Bacillus anthracis LF protease inhibitors, primary screen, biochemical, multiplex microsphere, MLPCN library. Lethal factor (Bacillus anthracis), P15917. multiplex microsphere protease cleavage assay. inhibition, % at 10 µM. 0.12% of 360,000 active; note: plate controls were buffer without enzyme for full effect and enzyme alone for no effect
Target sequence (P15917 whole entry, looked up): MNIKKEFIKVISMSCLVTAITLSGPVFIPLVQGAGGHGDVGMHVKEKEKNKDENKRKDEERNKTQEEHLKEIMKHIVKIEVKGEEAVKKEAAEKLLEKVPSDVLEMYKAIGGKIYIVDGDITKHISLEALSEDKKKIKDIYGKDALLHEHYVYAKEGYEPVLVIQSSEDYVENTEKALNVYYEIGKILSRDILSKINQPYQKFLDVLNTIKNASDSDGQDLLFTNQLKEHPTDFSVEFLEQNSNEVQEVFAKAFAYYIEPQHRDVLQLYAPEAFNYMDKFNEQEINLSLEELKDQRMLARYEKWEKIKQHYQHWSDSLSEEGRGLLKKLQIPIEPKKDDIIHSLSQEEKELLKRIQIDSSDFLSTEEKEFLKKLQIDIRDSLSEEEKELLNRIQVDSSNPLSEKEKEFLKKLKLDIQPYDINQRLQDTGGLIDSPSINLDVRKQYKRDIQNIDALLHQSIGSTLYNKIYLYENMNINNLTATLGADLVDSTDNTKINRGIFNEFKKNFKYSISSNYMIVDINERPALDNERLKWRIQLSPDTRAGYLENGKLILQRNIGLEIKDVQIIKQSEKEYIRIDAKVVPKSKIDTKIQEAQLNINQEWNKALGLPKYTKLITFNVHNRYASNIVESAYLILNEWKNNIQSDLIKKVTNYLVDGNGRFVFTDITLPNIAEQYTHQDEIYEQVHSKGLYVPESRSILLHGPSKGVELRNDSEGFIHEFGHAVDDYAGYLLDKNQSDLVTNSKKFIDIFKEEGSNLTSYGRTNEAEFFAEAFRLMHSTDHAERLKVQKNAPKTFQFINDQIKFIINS
Bead autofluor: flagged as autofluorescent in microsphere protease counterscreen. compound autofluorescence counterscreen, microsphere flow cytometry; hits give high values. fluorescence intensity (concentration not given with the values). 3.1% of 360,000 active. AID 624483; in the data active = fluorescence intensity above about 16000; inconclusive = no clear call, values can overlap the other calls
BoNT A protease: BoNT/A light chain protease inhibitors, primary screen, biochemical, flow cytometry, MLPCN library. Botulinum neurotoxin type A light chain protease (Clostridium botulinum A str. ATCC 3502). multiplex microsphere protease substrate cleavage. 0.17% of 360,000 active. inhibition, % at 10 µM; note: plate controls were buffer without enzyme for full effect and enzyme alone for no effect
BoNT-F LC inh: BoNT/F light chain protease inhibitors, primary screen, biochemical, flow cytometry, MLPCN library | 0.22% of 360,000 active | inhibition, % at 10 µM | Multiplex microsphere protease cleavage assay | AID 588497, 2011 | Botulinum neurotoxin type F light chain protease (Clostridium botulinum); in the data active = inhibition above about 35%, passing the limit was not always enough; inconclusive = no clear call, values can overlap the other calls; note: plate controls were buffer without enzyme for full effect and enzyme alone for no effect
SARS 3CLpro inh: SARS-CoV 3CLpro protease inhibitors, primary screen, biochemical, quenched FRET. 0.14% of 290,000 active. AID 1706, 2009. recombinant SARS-CoV 3CLpro, quenched FRET peptide cleavage. inhibition, % at 6 µM. Replicase polyprotein 1ab (Severe acute respiratory syndrome coronavirus), P0C6X7; in the data active = inhibition above about 12%
CCHF vOTU inh: CCHFV vOTU protease inhibitors, primary screen, biochemical, Pep-AMC substrate, fluorescence; inhibition, % at 11.5 µM; 0.55% of 370,000 active; in the data active = inhibition above about 30%; note: 0% = vehicle wells with enzyme and 100% = no enzyme wells
The depositor's hits bear a star; u = inconclusive; x = no result shown. Cut-off read from the data, not from the text of the source, unless noted: active = inhibition above about 30%; inconclusive = no clear call, values can overlap the other calls; inactive = below that.

SMILES	Anthrax LF prot	Bead autofluor	BoNT A protease	BoNT-F LC inh	SARS 3CLpro inh	CCHF vOTU inh
Cc1cn(-c2cc(NC(=O)c3ccc(C)c(Nc4nccc(-c5cccnc5)n4)c3)cc(C(F)(F)F)c2)cn1	x	x	x	x	x	-9
COC(=O)c1ccccc1Nc1ccccc1	1	4349	-1	-10	-1	34*
CCc1cc2c(=O)c(-c3nc4ccccc4n3C)c(C)oc2c(CN2CCN(C)CC2)c1O	x	x	x	x	3	x
O=C(c1ccncc1F)N1CCC(n2nnc3ncccc32)CC1	x	x	x	x	x	3
CCN1C(=O)C(CC(=O)N2CCN(C(c3ccccc3)c3ccccc3)CC2)N(CC)C1=O (centres undefined)	-2	16806*	-1	0	5	-11
Cc1ccc(SCC(=O)NNC(=O)C2CCCCC2)cc1	-3	20856*	u	-1	1	-4
COc1ccccc1N(Cc1cc(=O)[nH]c2ccccc12)C(=O)c1ccccc1	2	4743	-1	6	2	11
CCCCn1c(SCC(=O)NCc2ccco2)nc2c(sc3ccccc32)c1=O	-1	22504*	u	-1	2	0
Cc1ccc(-c2nnc(SCC(=O)Nc3ccc(S(=O)(=O)N4CCCCCC4)cc3)o2)cc1	1	9547	1	11	-2	-7
COc1ccc(C(C)n2c(C)c3c(C)nnc(C)c3c2C)cc1 (centres undefined)	-1	16371*	3	-5	4	-10
O=C(O)c1ccc(CS(=O)(=O)Cc2ccccc2F)o1	-4	8061	-1	-6	0	-16
Cc1nc(N)sc1-c1csc(N(C)c2ccc(O)cc2)n1	-1	23793*	0	-6	1	-6
O=C(NCc1ccccc1)OCCN1C(=O)CCC12CCC(c1ccc(Cl)cc1)CC2 (centres undefined)	x	x	x	x	x	6
CC1CCCCN1C(=O)c1ccc(CNC(=O)c2cccc(Br)c2)cc1 (centres undefined)	x	x	x	x	x	-3
Cc1ccc(OCCn2c(C3CC(=O)N(Cc4ccccc4)C3)nc3ccccc32)cc1 (centres undefined)	-5	4297	0	-10	2	14
NC(=O)c1ccc(NC(=O)CSc2nnc(-c3ccccc3)n2-c2ccccc2)cc1	x	x	x	x	x	1
C[C@H](O)[C@@H]1C(=O)N2CCc3c([nH]c4c(-c5ccccc5)cccc34)[C@@H]2C[C@@H]1N(C)CC1CCCCC1	x	x	x	x	x	-7
CC1(C)NC(=O)N(CC(=O)O)C1=O	-4	17429*	-2	-4	-3	7
C[C@H]1CN(C(=O)OC(C)(C)C)CCN1c1ccc(N2CC[C@H](O)C2)c(C#N)c1	x	x	x	x	x	22
CCN(CC)C(=O)c1ccc(Nc2nnc(C)c3ccccc23)cc1	0	24503*	-2	-3	6	-3
COc1ccc(NC(=O)N2CCCC(c3nc(-c4ccc(OC)cc4)no3)C2)cc1 (centres undefined)	-1	2742	0	-1	1	10
CCOC(=O)[C@]12CCCC=C1N(CCCOC)C(=O)[C@@H]2CC(=O)N1CCCCC1	x	x	x	x	x	-5
CCCCCCC12C(=Cc3cc4c(cc31)OCCO4)c1cc(OC)c(OC)cc1C(CC(=O)NCc1ccccc1)N2C(=O)OC (centres undefined)	x	x	x	x	x	-2
O=C1N(Cc2ccc(F)cc2Cl)c2ccccc2C12OCCCO2	0	19128*	2	-1	-1	-6
CCc1ccc(/C=N/NC(=O)Cc2ccc(OC)c(OC)c2)s1	2	6352	-1	-9	1	-1
SMILES	Anthrax LF prot	Bead autofluor	BoNT A protease	BoNT-F LC inh	SARS 3CLpro inh	CCHF vOTU inh
COc1ccc(NC(=O)N2CCCc3ccccc32)cc1	-1	20850*	0	-3	-2	-3
Cc1cccc(C)c1N1C(=O)C2ON(c3ccccc3)C(c3ccncc3)C2C1=O (centres undefined)	0	22531*	u	-4	-5	3
O=C(c1ccc2c(c1)C(=O)N(Cc1ccco1)C2=O)N1CCOCC1	-1	23883*	-5	-5	0	4
COc1ccc(OCCn2c(N)nc3ccccc32)cc1	-10	3931	-4	12	0	-14
CCCCN1C(=O)N2Cc3ccccc3C2CS1(=O)=O (centres undefined)	x	x	x	x	x	-3
COc1cccc(CNC(=O)[C@H]2CCCN2C(=O)[C@H]2CCCN2C(=O)c2ccc(C)cc2)c1	x	x	x	x	x	-6
CC(C)(C)C(=O)[C@@H]1[C@@H]2C(=O)N(Cc3ccccc3)C(=O)[C@@H]2[C@H]2c3ccccc3C=CN12	x	x	x	x	4	x
CC(C)c1nc2sc3c(NCc4ccco4)ncnc3c2c2c1COC(C)(C)C2	-4	2940	0	0	0	7
CCCC/C=C1/[C@H](c2ccc(Cl)cc2)N(Cc2ccc3c(c2)OCO3)C2=N[C@H](c3ccccc3)CC(=O)N21	x	x	x	x	x	9
COc1cc(CCc2ccccc2)c(C(=O)O)c(O)c1CC=C(C)C	-1	5299	0	-11	x	29
CCCN(CCC)CCNC(=O)c1cn(C)c(=O)c2c1c1ccccc1n2C	2	4070	-6	u	3	-31
COc1ccc(-c2nnn3c2Cn2c4ccccc4c(=O)n2[C@@H](C)C3)cc1	x	x	x	x	x	-14
c1ccc(-c2oc3ncnc(NCCCN4CCOCC4)c3c2-c2ccccc2)cc1	-4	26085*	-3	-6	2	-15
N#CC1=C(N)Oc2cc(O)ccc2C1c1ccccc1 (centres undefined)	0	21140*	1	0	-3	-2
COc1cc(-c2nc(-c3ccccc3)c(-c3cccs3)[nH]2)cc(OC)c1O	0	24448*	-1	-2	6	-3
CCC(C)NC(=O)CN1C(=O)C2CCCCN2C(=O)c2ccccc21 (centres undefined)	x	x	x	x	x	-8
O=C1C(=C2CCCCC2)SC(=S)N1Cc1ccco1	-4	23926*	u	-2	-1	5
COc1nc(-c2ccccc2)ccc1-c1noc(-c2cccnc2)n1	-2	23960*	-2	-5	-4	-7
O=C(CCCc1ccccc1)NCc1cccnc1	0	24595*	-1	-3	-6	-3
NS(=O)(=O)c1ccc(NC(=O)CSc2ccc3ccccc3n2)cc1	-1	16858*	-1	-2	3	3
OCCN(Cc1ccccc1)Cc1ccc(F)c(F)c1	0	20266*	1	3	-4	x
O=C(NCCCc1ccccc1)OC1CC2CC1[C@H]1CCCCN1[C@H]2Cc1ccccc1 (some centres undefined)	x	x	x	x	x	2
Cn1c(CCN2CCN(c3ccccc3)CC2)nc2cc(NC(=O)c3ccco3)ccc21	2	4514	0	9	-6	-2
O=C(CSc1nc2cc(Cl)ccc2s1)c1cc2ccccc2o1	7	19577*	3	-1	-1	6
